Assay results taken from PubChem BioAssay (NCATS).
Values joined by “and” are separate entries in the source; they are usually repeats but may differ in a detail not shown here. Equal entries are not always repeated. Records with an inconclusive call do not appear. Active and inactive are the calls of the source. Calls follow the shape of the dose curve; as a rule, active = well fitted inhibition curve with a large enough effect; inconclusive = small, poorly fitted or top-dose-only effect; inactive = flat fitted curve, though single readings scatter. Where a SMILES comes first, the peptide text is derived from it. Bridges are numbered along the chain shown (N, C = ends). [ ]: non-standard residue; d: D form. The star is where a group is joined. Dab(CH2SO3H) = N[C@@H](CCNCS(=O)(=O)O)C(=O)O; X3 = CC[C@@H](C)CCCCC(=O)*; Dab = NCC[C@H](N)C(=O)O
% is scaled to controls: 0 for no effect and ±100 for the full control effect; potency is read from the fitted curve at half-maximal effect.

These compounds were tested on KB-3-1 (assay: Cytotoxic Profiling of Annotated Libraries Using Quantitative High-Throughput Screening (AID 1296008; also: nearly all actives have a fitted effect of over 60% in size)). Conditions: Five cell lines viability, CellTiter-Glo ATP luminescence, 48-72 h; max response: active compounds read low.
Outline: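 Cytotoxicity was measured as CellTiter-Glo ATP luminescence, read after 10 min at room temperature. Compound treatment of the cells lasted 48 or 72 hr at 37 degrees Celsius in a qHTS format.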
With `C=CCSSSCC=C` the max response was -7.72% (inactive).
In the case of `CO[C@H]1C=CO[C@@]2(C)Oc3c(C)c(O)c4c(O)c(c5c(nc6cc(C)ccn65)c4c3C2=O)NC(=O)/C(C)=C\C=C[C@H](C)[C@H](O)[C@@H](C)[C@@H](O)[C@@H](C)[C@H](OC(C)=O)[C@@H]1C`, the max response is reported as 5.41% (inactive).
For `O=C(O)c1cc(O)c2c(c1)[O][Bi][O]2`, the max response was 2% (inactive).
With `N[C@H](C(=O)O)[C@@H]1CC(Cl)=NO1` the Potency was 20.6 µM (active).
With `CC(C)C(=O)OCC(=O)[C@@]12O[C@H](C3CCCCC3)O[C@@H]1C[C@H]1[C@@H]3CCC4=CC(=O)C=C[C@]4(C)[C@H]3[C@@H](O)C[C@@]12C` the max response was -5.72% (inactive).
With `CO[C@@H]1[C@@H](O[C@@H]2O[C@H](C)[C@@H](O[C@H]3C[C@@](C)(O)[C@@H](OC(=O)CC(C)C)[C@H](C)O3)[C@H](N(C)C)[C@H]2O)[C@@H](CC=O)C[C@@H](C)C(=O)/C=C/C2OC2C[C@@H](C)OC(=O)C[C@H]1OC(C)=O` (some centres undefined) the max response was 20.2% (inactive).
For `CC(=O)OCC(=O)[C@@]12OC3(CCCC3)O[C@@H]1C[C@H]1[C@@H]3CCC4=CC(=O)C=C[C@]4(C)[C@@]3(F)[C@@H](O)C[C@@]12C`, the max response was -4.92% (inactive).
In the case of `CC(=O)Oc1cc(C)c(OC(C)=O)c2ccccc12`, the max response is reported as 4.15% (inactive).
`C=C(NC(=O)C(=C)NC(=O)c1csc(C2=N[C@@H]3c4csc(n4)[C@H]4NC(=O)c5csc(n5)[C@H]([C@](C)(O)[C@@H](C)O)NC(=O)[C@H]5CSC(=N5)C(=CC)NC(=O)C([C@@H](C)O)NC(=O)c5csc(n5)[C@]3(CC2)NC(=O)[C@H](C)NC(=O)C(=C)NC(=O)[C@H](C)NC(=O)C([C@@H](C)CC)NC2C=Cc3c([C@H](C)O)cc(nc3C2O)C(=O)O[C@@H]4C)n1)C(N)=O` (some centres undefined) was tested, and the max response was -16.7% (inactive).
With `COc1cc2c(cc1O)CCN[C@]21CS[C@@H]2c3c(OC(C)=O)c(C)c4c(c3[C@H](COC1=O)N1[C@@H]2[C@H]2c3c(cc(C)c(OC)c3O)C[C@@H]([C@@H]1O)N2C)OCO4` the Potency was 5.2 nM (active) and 28.2 nM (active).
`CCOc1ccc2c(c1)C(C)=CC(C)(C)N2` was tested, and the max response was -2.71% (inactive).
With `Cc1c(C)c2c(c(C)c1O)CC[C@@](C)(CCC[C@H](C)CCC[C@H](C)CCCC(C)C)O2` the max response was 4.35% (inactive) and -16.8% (inactive).
In the case of `CC(C)N=c1cc2n(-c3ccc(Cl)cc3)c3ccccc3nc-2cc1Nc1ccc(Cl)cc1`, the max response is reported as 6.76% (inactive).
In the case of `CCCCCCCC(=O)O`, the max response is reported as -16.7% (inactive).
With `CC(C(=O)O)c1ccc(N2Cc3ccccc3C2=O)cc1` (centres undefined) the max response was -24.5% (inactive).
In the case of `O=CCCCC=O`, the max response is reported as -2.08% (inactive).
With `CCCC(=O)O[C@]1(C(=O)COC(C)=O)CC[C@H]2[C@@H]3C[C@H](F)C4=CC(=O)C=C[C@]4(C)[C@@]3(F)[C@@H](O)C[C@@]21C` the max response was 20.2% (inactive).
`O=S(=O)(O)O` was tested, and the max response was 5.37% (inactive).
With `CC[C@@H](C)CCCCC(=O)N[C@@H](CCNCS(=O)(=O)O)C(=O)N[C@H](C(=O)N[C@@H](CCNCS(=O)(=O)O)C(=O)N[C@H]1CCNC(=O)[C@H]([C@@H](C)O)NC(=O)[C@H](CCNCS(=O)(=O)O)NC(=O)[C@H](CCNCS(=O)(=O)O)NC(=O)[C@H](CC(C)C)NC(=O)[C@@H](CC(C)C)NC(=O)[C@H](CCNCS(=O)(=O)O)NC1=O)[C@@H](C)O` (X3-[Dab(CH2SO3H)]T[Dab(CH2SO3H)][Dab][Dab(CH2SO3H)][dL]L[Dab(CH2SO3H)][Dab(CH2SO3H)]T; lactam 4-C) the max response was 9.65% (inactive).
In the case of `CCCCC(C)(O)C/C=C/[C@H]1[C@H](O)CC(=O)[C@@H]1CCCCCCC(=O)OC` (some centres undefined), the max response is reported as 3.19% (inactive).
`C[C@]12CCC(=O)C=C1CC[C@@H]1[C@@H]2[C@@H](O)C[C@@]2(C)[C@H]1CC[C@]2(O)C(=O)COP(=O)(O)O` was tested, and the max response was 13.4% (inactive).
For `CC(=O)N(CC(C)C(=O)O)c1c(I)cc(I)c(N)c1I` (centres undefined), the max response was -8.47% (inactive).
With `CC1=C(/C=C/C(C)=C/C=C/C(C)=C/C=C/C=C(C)/C=C/C=C(C)/C=C/C2=C(C)CCCC2(C)C)C(C)(C)CCC1` the max response was -7.35% (inactive).
`C=CC1=C(C)C2=CC3=NC(=C(CC(=O)[O-])C4=NC(=C(C)C4=C([O-])[O-])C=c4[n-]c(c(C)c4CC)=CC1=N2)C(CCC(=O)[O-])C3C.[Cu+2].[Na+].[Na+].[Na+]` (centres undefined) was tested, and the max response was -6.08% (inactive).
